High-throughput results: PubChem BioAssay, several laboratories
Gli-Sufu block – antagonists of Gli-Sufu signaling | Sufu-KO-LIGHT fibroblasts, Gli luciferase reporter luminescence | inhibition, % at 5 µM | 340,000 tested, 0.74% active | AID 588413;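 active means inhibition above about 55%, limit read from the data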
aDG glyco up – increases alpha dystroglycan glycosylation; Pro5-aDG cells, alpha-DG glycosylation AlphaScreen (IIH6); 0% Pro5, 100% B10-LARGE cell signal; activation, % at 10 µM; 360,000 tested, 0.22% active; AID 624168;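 active means activation of at least 8% versus controls, or a plate z-score of at least 8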;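 further: Pro5 are CHO cells carrying HIG-tagged alpha-DG that lacks glycosylation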
Env fusion inh – HIV envelope-mediated fusion inhibition. HeLa-JRFL Env/CEM21 cell fusion, luciferase. inhibition, % at 12.3 µM. 360,000 tested, 1.1% active;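 active means mean replicate inhibition score of at least 50 and every replicate individually at or above 50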
COUP-TFII inh – blocks human COUP-TFII nuclear receptor. P24468. HEK293T NGFI-A luciferase reporter, luminescence. inhibition, % at 8.6 µM. AID 686940. 370,000 tested, 0.7% active;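 active means inhibition above a per-plate cutoff, mean inhibition of test wells between control levels plus 3 SD, cut at about 38% in these data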;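 further: cells cotransfected with COUP-TFII expression vector driving the NGFI-A reporter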
Target sequence (P24468 whole entry, looked up): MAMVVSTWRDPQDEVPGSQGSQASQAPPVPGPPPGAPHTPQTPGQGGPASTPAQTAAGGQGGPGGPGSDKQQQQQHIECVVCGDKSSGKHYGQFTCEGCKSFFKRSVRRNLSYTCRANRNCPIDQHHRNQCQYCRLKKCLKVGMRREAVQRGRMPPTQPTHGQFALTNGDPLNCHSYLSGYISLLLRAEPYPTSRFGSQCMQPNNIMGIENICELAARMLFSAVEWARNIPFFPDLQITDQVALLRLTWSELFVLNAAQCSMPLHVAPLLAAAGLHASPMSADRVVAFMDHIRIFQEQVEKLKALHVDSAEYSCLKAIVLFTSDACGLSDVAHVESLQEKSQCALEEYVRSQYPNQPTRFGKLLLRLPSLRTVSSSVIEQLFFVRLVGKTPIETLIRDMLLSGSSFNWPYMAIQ
GalR3 antag – human GalR3 antagonism | HEK293 GalR3-CNG cAMP membrane potential fluorescence; galR3 body fused to GalR1 C-terminus | inhibition, % at 3 µM | 360,000 tested, 0.44% active | AID 651719;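 active means inhibition above the screen-wide average plus 3 SD, cut at about 13% in these data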;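 further: forskolin and galanin both at EC90 stimulate the cells; cAMP rise reported by CNG channel membrane potential dye signal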
Target sequence (O60755 1-299 limits assumed): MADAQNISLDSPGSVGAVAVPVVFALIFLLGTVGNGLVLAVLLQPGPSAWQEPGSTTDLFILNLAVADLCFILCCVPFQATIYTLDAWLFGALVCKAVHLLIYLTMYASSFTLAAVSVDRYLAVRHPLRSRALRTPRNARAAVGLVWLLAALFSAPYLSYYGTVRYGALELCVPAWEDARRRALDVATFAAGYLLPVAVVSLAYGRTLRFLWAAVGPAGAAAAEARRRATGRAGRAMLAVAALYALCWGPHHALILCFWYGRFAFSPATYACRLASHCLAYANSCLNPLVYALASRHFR
Gli-Sufu confirm – Gli-SUFU antagonism confirmation, single concentration; Sufu-KO-LIGHT cells, Gli luciferase reporter, luminescence; inhibition, % at 5 µM; 2,500 tested, 40% active; shares compounds with Gli-Sufu block;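 active means mean inhibition at 5 µM reaching about 45%, limit read from the data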
SufuKO cytotox – counter-screen for Gli-SUFU antagonists: cytotoxicity; shares compounds with Gli-Sufu block; cytotoxicity, % at 5 µM; Sufu-KO-LIGHT cells cytotoxicity, ATP luminescence; 2,500 tested, 32% active;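 active means mean cytotoxicity at 5 µM above about 25%, limit read from the data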;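 further: cells exposed to compound overnight for roughly 16 to 18 hours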
Wnt3a cs – inhibits Wnt3a reporter, counter-screen for Gli-SUFU antagonists. shares compounds with Gli-Sufu block. Wnt-LIGHT cells, Wnt3a-driven luciferase reporter, luminescence. inhibition, % at 6.25 µM. 2,500 tested, 20% active;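 active means mean inhibition above about 25%, limit read from the data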
Large screens that a line does not name were inactive (follow-up assays come after a bar, where shown). Only some compounds are listed: those with a hit (about 2.1% of all), similar ones and a draw of the others.

CC(C)Oc1ccc(CCNC(=O)C2CCC(=O)N(Cc3cccc(F)c3)C2)cc1 (configuration not stated)	Gli-Sufu block 57.4 | Gli-Sufu confirm inactive | SufuKO cytotox inactive | Wnt3a cs inactive
CC(=O)N(C)C[C@@H]1Oc2cc(-c3ccccc3C)ccc2S(=O)(=O)N([C@@H](C)CO)C[C@H]1C	none (no result: Gli-Sufu block, aDG glyco up, COUP-TFII inh, GalR3 antag)
O=C(c1cnc(N2CCN(c3ccccn3)CC2)c2ccccc12)N1CCN(c2cccc(Cl)c2)CC1	Gli-Sufu block 65.3 | Gli-Sufu confirm 53.9 | SufuKO cytotox 36.1 | Wnt3a cs inactive
COCCN(C(=O)COC(=O)C1CCC(C(C)(C)C)CC1)c1c(N)n(Cc2ccccc2)c(=O)[nH]c1=O (configuration not stated)	Gli-Sufu block 72 | Gli-Sufu confirm 81 | SufuKO cytotox 28 | Wnt3a cs inactive
C[C@@H]1CN([C@@H](C)CO)S(=O)(=O)c2ccc(C#CC3CCCCC3)cc2O[C@@H]1CN(C)C(=O)Cc1ccncc1	none (no result: Gli-Sufu block, aDG glyco up, COUP-TFII inh, GalR3 antag)
COc1ccc(-c2coc3c(C(=O)NCCN(C)C)cccc23)c(C)c1	none (no result: Gli-Sufu block)
CCNc1nc(CSc2ccccc2)nc2sc(C)c(C)c12	Gli-Sufu block 69 | Gli-Sufu confirm inactive | SufuKO cytotox inactive | Wnt3a cs inactive
COCC(=O)Nc1ccc2c(c1)[C@@H]1C[C@H](CC(=O)NCc3ccc4c(c3)OCO4)O[C@@H](CO)[C@@H]1O2	none (no result: Gli-Sufu block, aDG glyco up, COUP-TFII inh, GalR3 antag)
CO[C@@H]1CN(C)C(=O)c2ccc(NC(=O)C3CCOCC3)cc2OC[C@@H](C)NC[C@H]1C	none (no result: Gli-Sufu block, aDG glyco up, COUP-TFII inh, GalR3 antag)
COc1cccc(/C=N/Nc2ccc([N+](=O)[O-])cc2)c1O	none (no result: Gli-Sufu block)
CN1CCN(CC(=O)Nc2nc3c(s2)CCCC3)CC1	none
O=C1OCC2=C1C(c1ccc(F)cc1)c1cc3c(cc1N2)OCO3 (configuration not stated)	Gli-Sufu block 55.7 | Gli-Sufu confirm 57.7 | SufuKO cytotox 62.3 | Wnt3a cs inactive
C[C@@H]1CN([C@@H](C)CO)C(=O)c2cc(NS(=O)(=O)c3ccccc3)ccc2O[C@H]1CN(C)C	none (no result: Gli-Sufu block, aDG glyco up, COUP-TFII inh, GalR3 antag)
C=CCn1c(CCC(O)COCCC)n[nH]c1=S (configuration not stated)	none | Gli-Sufu confirm inactive | SufuKO cytotox inactive | Wnt3a cs inactive
CCOc1ccc(NS(=O)(=O)c2ccc(NC(=S)NC(C)=O)cc2)cc1	none
Cc1ccc(Nc2cc(C)nc(NCc3ccccc3)n2)cc1	Env fusion inh 151 | Gli-Sufu confirm inactive | SufuKO cytotox inactive | Wnt3a cs inactive
Cc1ccc(COc2ccc(/C=N/NC(=O)c3nnn(-c4nonc4N)c3COc3ccc(F)cc3)cc2)cc1	none
C#CCOc1ccc(C2C3=C(COC3=O)Nc3cc4c(cc32)OCO4)cc1OC (configuration not stated)	none
CCOC(=O)Nc1ccc2c(c1)N(C(=O)CN1CCN(C)CC1)c1ccccc1CC2	none | Gli-Sufu confirm inactive | SufuKO cytotox inactive | Wnt3a cs inactive
Cc1ccc(-c2noc(C3CCCN(C(=O)c4ccc(C(C)(C)C)cc4)C3)n2)o1 (configuration not stated)	none | Gli-Sufu confirm inactive | SufuKO cytotox inactive | Wnt3a cs inactive
O=C1N/C(=C\c2ccc(O)cc2)C(O)=C1C=NCc1ccccc1	Gli-Sufu block 71 | Gli-Sufu confirm 47 | SufuKO cytotox inactive | Wnt3a cs inactive
COc1ccc(-c2cnc3c(c2)C(=O)N([C@H](C)CO)C[C@H](C)[C@H](CN(C)C(=O)C2CCC2)O3)cc1	none (no result: Gli-Sufu block, aDG glyco up, COUP-TFII inh, GalR3 antag)
COc1ccc2[nH]c(=O)c(CN(C(=O)c3cccnc3)c3cccc(C)c3)cc2c1	none
COc1ccc2[nH]c(=O)c(CN(C(=O)c3cccnc3)c3ccc(C)cc3)cc2c1	Gli-Sufu block 83 (no result: Env fusion inh) | Gli-Sufu confirm inactive | SufuKO cytotox inactive | Wnt3a cs inactive
CCN(Cc1ccccc1)C(=O)Cn1cnc2c1c(=O)n(C)c(=O)n2C	Gli-Sufu block 58.7 | Gli-Sufu confirm inactive | SufuKO cytotox inactive | Wnt3a cs inactive
COCCNC(=O)c1cccc(OC2CCN(Cc3ccc(C(C)C)cc3)CC2)c1	none
CCNC(=S)Nc1ccc(Oc2ccccc2)cc1	none
O=C(CN1C(=O)c2ccccc2C1=O)Nc1cccnc1	Gli-Sufu block 64 (no result: Env fusion inh) | Gli-Sufu confirm inactive | SufuKO cytotox inactive | Wnt3a cs inactive
CC(=O)N(C)C[C@@H]1Oc2ncc(-c3ccc(C(=O)N(C)C)cc3)cc2C(=O)N([C@H](C)CO)C[C@@H]1C	none (no result: Gli-Sufu block, aDG glyco up, COUP-TFII inh, GalR3 antag)
O=C(Nc1ccccc1)Nc1ccccc1NS(=O)(=O)c1cccs1	none
Cc1ccc(S(=O)(=O)N2CCOCC2)cc1NC(=O)c1cc2c(s1)CCC2	none
COC(=O)c1c(C)oc2ccc(N(C(=O)c3ccncc3)S(=O)(=O)c3ccc(C)cc3C)cc12	Gli-Sufu block 61 | Gli-Sufu confirm 49 | SufuKO cytotox 27 | Wnt3a cs 36
CNC[C@H]1OCCCC[C@@H](C)Oc2ccc(NC(=O)Nc3ccc4c(c3)OCO4)cc2C(=O)N([C@H](C)CO)C[C@H]1C	none (no result: Gli-Sufu block, aDG glyco up, COUP-TFII inh, GalR3 antag)
C[C@@H]1CCCCO[C@H](CN(C)Cc2ccc(Cl)c(Cl)c2)[C@H](C)CN([C@@H](C)CO)C(=O)c2cc(NS(=O)(=O)c3ccc(Cl)cc3)ccc2O1	none (no result: Gli-Sufu block, aDG glyco up, COUP-TFII inh, GalR3 antag)
COCC(=O)N(C)C[C@H]1Oc2ncc(C#Cc3ccccc3)cc2C(=O)N([C@H](C)CO)C[C@@H]1C	none (no result: Gli-Sufu block, aDG glyco up, COUP-TFII inh, GalR3 antag)
CCN(CC(=O)Nc1cc(Cl)ccc1C)C(=O)CSCc1c(C)noc1C	none | Gli-Sufu confirm inactive | SufuKO cytotox inactive | Wnt3a cs inactive
O=C(N(c1ccccn1)c1ccccn1)C12CC3CC(CC(C3)C1)C2	none
CCOc1cc(C(=O)N/N=C/C(Br)=C/c2ccccc2)cc(OCC)c1OCC	none (no result: Env fusion inh) | Gli-Sufu confirm 64 | SufuKO cytotox 47 | Wnt3a cs inactive
Cc1cc(-c2ccc(C)c(S(=O)(=O)NCCCN3CCN(c4ccccc4F)CC3)c2)on1	Gli-Sufu block 56.2 | Gli-Sufu confirm inactive | SufuKO cytotox inactive | Wnt3a cs inactive
CO[C@H](CN(C)S(=O)(=O)c1ccc(F)cc1)[C@@H](C)CN(C(=O)Nc1ccccc1F)[C@@H](C)CO	none (no result: Gli-Sufu block, aDG glyco up, COUP-TFII inh, GalR3 antag)
N#Cc1ccc(OCC(=O)NNC(=S)NC2CCCCC2)cc1	Gli-Sufu block 57.7 (no result: Env fusion inh) | Gli-Sufu confirm inactive | SufuKO cytotox inactive | Wnt3a cs inactive
Cc1[nH]n(-c2ccccc2)c(=O)c1N=Nc1ccccc1O	none | Gli-Sufu confirm 55.1 | SufuKO cytotox 34.0 | Wnt3a cs 74.3
